Source: PubChem BioAssay
An excerpt weighted towards active compounds, which were near 1.6% of everything screened.
KCNQ2 inh = blocks the rat KCNQ2 potassium channel | B-score at 10 µM | CHO-K1 KCNQ2, FluxOR thallium flux, 20 min; active compounds read low | AID 2156 | actives 1.1% (n = 310,000);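 active means fluorescence ratio B-score at most minus 3 library SDs, with starting brightness B-score within 2 library SDs, cut at about -5.5 in these data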
Target sequence (O88943 whole entry, looked up): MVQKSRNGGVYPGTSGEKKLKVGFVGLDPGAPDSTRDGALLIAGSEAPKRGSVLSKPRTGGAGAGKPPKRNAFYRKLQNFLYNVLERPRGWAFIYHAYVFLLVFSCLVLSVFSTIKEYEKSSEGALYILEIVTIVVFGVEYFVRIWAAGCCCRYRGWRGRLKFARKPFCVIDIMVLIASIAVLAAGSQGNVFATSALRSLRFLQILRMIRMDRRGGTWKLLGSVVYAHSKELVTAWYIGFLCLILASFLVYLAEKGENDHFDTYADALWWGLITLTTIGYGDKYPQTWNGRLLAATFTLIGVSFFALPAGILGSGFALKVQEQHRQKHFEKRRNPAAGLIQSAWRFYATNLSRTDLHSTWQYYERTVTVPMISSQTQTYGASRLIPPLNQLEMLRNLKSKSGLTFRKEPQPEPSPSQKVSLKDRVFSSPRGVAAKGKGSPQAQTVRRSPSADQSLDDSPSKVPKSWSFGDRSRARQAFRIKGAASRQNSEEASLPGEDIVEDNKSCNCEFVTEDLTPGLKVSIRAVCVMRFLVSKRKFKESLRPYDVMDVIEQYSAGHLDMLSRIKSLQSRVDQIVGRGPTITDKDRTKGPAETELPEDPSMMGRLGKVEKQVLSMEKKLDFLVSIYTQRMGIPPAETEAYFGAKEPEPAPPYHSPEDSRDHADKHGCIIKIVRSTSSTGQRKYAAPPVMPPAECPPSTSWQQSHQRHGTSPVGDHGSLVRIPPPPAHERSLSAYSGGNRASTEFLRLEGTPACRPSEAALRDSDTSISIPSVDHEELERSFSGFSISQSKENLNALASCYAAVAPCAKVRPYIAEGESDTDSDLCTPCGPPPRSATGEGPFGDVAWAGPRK
KCNQ2 pot = KCNQ2 (rat) channel potentiation; O88943; CHO-K1 KCNQ2, FluxOR thallium flux fluorescence; active compounds read high; B-score at 10 µM; actives 0.54% (n = 310,000); AID 2239;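 active means fluorescence ratio B-score at least 3 SD of library B-scores, with initial fluorescence B-score within 3 of them, cut at about 5.3 in these data; same plate scores as AID 2156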;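 further: B-score of peak minus minimum over baseline fluorescence ratio after K+ and Tl+ stimulus; positive B-score means potentiation of KCNQ2 with more thallium influx and brighter signal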
Numbers stand for hits; 0 = inactive; - = no result given.

SMILES	KCNQ2 inh	KCNQ2 pot
CC(C)(C)c1ccc(S(=O)(=O)/N=C2\C=C(NS(=O)(=O)c3ccccc3)C(=O)c3ccccc32)cc1	-6.06	0
Cc1nnc(SCC(=O)Nc2cc(C(F)(F)F)ccc2N2CCOCC2)o1	0	0
Cc1ccc(-c2nnc(N3CCC(C)CC3)c3ccccc23)cc1	0	-
Cc1ccc(CN2CCN(Cc3cc4ccccc4o3)CC2CCO)cc1 (stereo not given)	0	-
OC(c1ccc(F)cc1)(C1CCCCC1)C(CN1CCOCC1)c1ccccc1 (stereo not given)	-5.7	0
CC(C)C(CCNC(=O)CC(Cc1ccccc1)c1ccco1)c1ccco1 (stereo not given)	-14	0
O=C(CSc1nnc(-c2ccc(O)cc2)n1Cc1ccco1)c1cccs1	0	0
O=C(C[n+]1cc(Br)cc2ccccc21)c1ccc(Cl)cc1	-7.54	0
NS(=O)(=O)c1ccc(CNC(=O)NC23CC4CC(CC(C4)C2)C3)cc1	0	0
Oc1c(Br)cc(Cl)cc1C=Nc1ccccc1Br	0	8.4
COCCNC(=S)N1CCCC(CO)C1 (stereo not given)	0	0
Cc1ccc(/C=C/C(=O)c2ccccc2)cc1	0	-
CCOc1cc2c3c(c1)C(C)=CC(C)(C)N3C(=O)C2=O	0	0
CC(C)(C)c1ccc(Cn2c(=O)cnc3ccccc32)cc1	0	-
CCSc1ccc(/C(N)=N/OC(=O)c2cccs2)cn1	0	0
CC1(N(O)C=C2C=CC(=O)C=C2)CCCCC1=O (stereo not given)	0	-
Cc1ccc(-c2csc(NC(=O)c3ccc(F)cc3)c2C(=O)O)cc1	0	0
Cc1cc(C(=S)N2CCOCC2)c(C)n1-c1ccc(F)cc1	0	-
O=c1cc(CN2CCN(C/C=C/c3ccccc3)CC2)c2cc(O)c(-c3ccccc3)cc2o1	0	0
Clc1ccc(OCCN2CCN(c3ncnc4sccc34)CC2)cc1	-6	0
CCCCNCc1cc(Br)c(OCC(=O)NCc2ccccc2)c(OC)c1	0	-
CC(=O)N(CC(=O)O)c1ccccc1	0	0
Cc1ccc(N(Cc2ccco2)C(=O)c2ccc(N3CCCCC3)c([N+](=O)[O-])c2)cc1	-7.11	0
COc1ccccc1N(CC(=O)NCCSCc1ccc(Cl)cc1)S(C)(=O)=O	0	0
COc1ccccc1CCNC(=O)CCn1nc(C)c2c(C)n(-c3ccccc3)nc2c1=O	0	-
SMILES	KCNQ2 inh	KCNQ2 pot
CCOC(=O)C1=NN(C(=O)c2cccc(Br)c2)C(O)(C(C)(C)C)C1 (stereo not given)	0	21.7
Clc1nc(CN2CCCCC2)nc2sc3c(c12)CCC3	0	0
CC(C)(C)NC(=O)NC(=O)C[n+]1ccc(Cc2ccc([N+](=O)[O-])cc2)cc1	0	0
CCn1c(-c2cc(-c3cc(OC)ccc3OC)nc3ccccc23)n[nH]c1=S	0	-
CC1CN(C(=O)c2ccc(NS(=O)(=O)c3ccc(F)c(F)c3)cc2)CC(C)O1 (stereo not given)	0	-
CC(C)N(Cc1nc(-c2ccc(Cl)cc2)no1)C(=O)C(c1ccccc1)c1ccccc1	-6.2	0
Cc1ccc(NC(=O)c2sccc2C)nc1	0	0
Cn1c(=O)[nH]c(=O)c2c1[nH]c(=S)n2Cc1ccc(Cl)cc1	0	0
O=S(=O)(NCCSCc1c(Cl)cccc1Cl)c1ccc2c(c1)OCCO2	-6.8	0
COc1ccccc1C(=O)NC(=S)NNC(=O)c1sc2ccccc2c1Cl	0	23
CN(C)CCN1C(=O)c2oc3ccc(Cl)cc3c(=O)c2C1c1cccc(Br)c1 (stereo not given)	-6.28	0
O=C(C[n+]1cc(Br)cc2ccccc21)c1ccc(Br)cc1	-6.1	0
O=C(CNC(=O)[C@@H]1Cc2ccccc2CN1)Nc1ccc2c(c1)OCCO2	0	-
Cc1ccc(-c2cccc(C(=O)NCCc3ccccc3)n2)c2ccccc12	-6.3	0
C=CCNC(=S)N1CCN(C2CCCCC2)CC1	0	-
CCOC(=O)COc1c(OC)cc(Cl)cc1C1Nc2ccccc2C(=O)N1c1ccc(F)cc1 (stereo not given)	0	-
Cc1ccc2nsnc2c1S(=O)(=O)Nc1ccccc1C(=O)O	0	-
Cc1cccc(OCc2nnc(SCC(=O)N(C(C)C)C(C)C)n2Cc2ccco2)c1C	-7.68	0
COc1ccc(NC(=O)CS(=O)c2ccc(Br)cc2)cc1 (stereo not given)	0	-
COC(=O)c1ccc([C@H](NC(=O)c2ccco2)[C@]2(C)C[C@H]2C2CCCCC2)cc1	-6	0
O=C(Nc1nc(-c2ccccc2)cs1)C1CCCCN1S(=O)(=O)c1ccccc1 (stereo not given)	0	-
CCN(CC(=O)NCc1cccs1)C(=O)c1ccc(-c2cccc(C(F)(F)F)c2)o1	-7.64	0
N#Cc1cc2c(nc1SCc1ccc(Cl)nc1)CCCCC2	0	-
Cc1cc(Cl)ccc1NC(=O)CCC(=O)N/N=C/c1cccnc1	0	-
Cn1c(SCC(=O)N2c3ccccc3CCc3ccccc32)nnc1-c1ccc(O)cc1	-5.8	0
SMILES	KCNQ2 inh	KCNQ2 pot
Cc1ccccc1CSCCNC(=O)CSCc1ccc([N+](=O)[O-])cc1	-6.42	0
COc1ccnc2c1c(=O)n(Cc1ccc(Cl)cc1Cl)c(=O)n2C	-5.9	0
CCOC(=O)c1ccc(Nc2nnc(C)c3ccccc23)cc1	0	0
COc1cc(-c2nnc(SCc3ccccc3Cl)o2)cc(OC)c1OC	-6.8	0
COc1ccc(CNC(=O)C(c2ccc(C)o2)N(C(=O)c2csnn2)c2ccc(C(C)C)cc2)cc1 (stereo not given)	-6.1	0
N#Cc1ccccc1S(=O)(=O)N1CCN(S(=O)(=O)c2ccc(Br)c(C(=O)O)c2)CC1	0	-
COc1ccc(-c2csc(NC(=O)CCS(=O)(=O)c3ccccc3)n2)c(OC)c1	0	0
Cn1c(CNC(=O)CCNC(=O)c2cccc(Br)c2)cc(=O)n(C)c1=O	0	0
CCN1CCN(CCC(=O)Nc2ccc(F)c(F)c2)CC1	0	0
CCCc1cc(=O)[nH]c2nnc(SCC(=O)Nc3cc(C)on3)n12	0	0
Cn1c(C(=O)N(Cc2ccccc2)Cc2cccs2)cc2sccc21	0	-
CC(NC(=O)CCNS(=O)(=O)c1ccc2c(c1)oc(=O)n2C)c1ccccc1 (stereo not given)	0	0
COC(=O)c1ccc(C2C(C(=O)c3ccco3)=C(O)C(=O)N2CC2CCCO2)cc1 (stereo not given)	0	-
COc1ccc(OC)c(C(=O)CSc2nccc(-c3ccc(Br)cc3)n2)c1	-6.4	0
Cc1ccc(-c2nnn(CC(=O)N(CCN3CCOCC3)C(C(=O)NC(C)(C)C)c3ccco3)n2)cc1 (stereo not given)	0	-
CC1(C)CC(=O)c2c(O)c(-c3ccccc3)c(=O)n(-c3ccccc3)c2C1	0	-
O=C1C(c2ccc(F)cc2)N(C2CCCCC2)C(=O)CN1C1CCCC1 (stereo not given)	0	-
COc1cccc(/C=N/Nc2ncnc3scc(-c4ccccc4)c23)c1OC	-6.05	0
Cc1cccc(N(CC(=O)Nc2ccccc2-c2ccccc2)S(=O)(=O)c2ccccc2)c1C	0	-
Cc1ccc(N(CC(=O)N2CCN(c3ccc(F)cc3)CC2)S(=O)(=O)c2c(C)noc2C)cc1	0	-
